Structures are written as SMILES.

This experiment deals with PRMT1 (protein arginine N-methyltransferase 1). Kind of experiment: PRMT1 binders on small-molecule microarrays, primary screen, biochemical, small-molecule microarray, 635 nm fluorescence (AID 1088). As to conditions: small-molecule microarray binding, higher = more signal.
`CO[C@H]1COC(=O)CC=C[C@H](C)[C@@H](OC)COC(=O)[C@@H](C)NC(=O)CC=C[C@@H]1C` registered a composite z-score of 1.53.
The compound `CCOC(=O)[C@H](Cc1ccccc1)NC(=O)OC1CC(CCC2CC(CC)=NO2)OC2(CCCC(COC(=O)NCCC(C)C)O2)C1` (stereo partly specified) returned a composite z-score of 1.19.
In the case of `CC(C)CON=C1C[C@@H](O)[C@@H](O)[C@@H]2[C@@H]3C(=O)N(c4ccc(F)cc4F)C(=O)[C@@H]3CC[C@H]12` it was 1.55; in that of `CC(C)(C)N1C(=O)[C@H]2[C@H]3[C@H](O)[C@H](O)CC(=NO[C@@H]4O[C@H](CO)[C@@H](O)[C@H](O)[C@H]4O)[C@H]3CC[C@H]2C1=O`, 0.693.
`COC(=O)C=CCCc1coc(C=CCNC(=O)OC)n1`: the composite z-score came out at 1.45.
As for `Cc1ccc(S(=O)(=O)OC[C@H]2CN3[C@H](c4ccc(Br)cc4)[C@@H](C)CC[C@H]3C(=O)O2)cc1`, the figure is 1.23; as for `CO[C@@H]1COC(=O)[C@@H](C)NC(=O)CC=C[C@@H](C)[C@H](NS(=O)(=O)c2ccc(C)cc2)COC(=O)[C@H](C)NC(=O)CC=C[C@H]1C`, 1.36.
In the case of `COC(=O)[C@H](C)NC(=O)CCC1CC(OC(=O)NCc2ccc3c(c2)OCO3)CC2(CCCC(COC(=O)NCC3CCCCC3)O2)O1` (stereo partly specified), the composite z-score worked out at 1.46.
As for `C#CCCCON=C1C[C@@H](O)[C@@H](O)[C@@H]2[C@@H]3C(=O)N(C(C)(C)C)C(=O)[C@@H]3CC[C@H]12`, the figure is -0.872; as for `CCOC(=O)NN=C1C[C@@H](O)[C@@H](O)[C@@H]2[C@@H]3C(=O)N(C(C)(C)C)C(=O)[C@@H]3CC[C@H]12`, -0.247.
As for `C[C@H]1COC(=O)[C@@H]2CCCN2C(=O)[C@@H](C)COC(=O)[C@H](Cc2ccccc2)NC1=O`, the figure is 0.907.
